# hERG WT inh: inhibitors of human wildtype KCNH2 potassium channel | Q12809 | U2OS, BacMam KCNH2, thallium flux FluxOr; active compounds read low | activity change, % at 1.84 µM | 0.37% of 340,000 active | AID 720551;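 active = maximum activity change below -70%; inconclusive = maximum activity change between -70% and -50%; inactive = maximum activity change above -50%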
#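 U2OS cells were transduced with wild-type KCNH2 virus (2.03 x 10^8 / mL) for 4 h at room temperature, then cultured overnight at 37 C. Thallium flux was read with FluxOr dye. Rate constants were normalized to DMSO controls.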
# SW480 rerep: inducers of DNA re-replication in SW480 colon cancer cells; SW480 DNA re-replication, Hoechst DNA content imaging, 48 h; Potency, µM (doses to about 46.1 µM), hits mostly activators; 1.8% of 340,000 active; also: nearly all actives have a fitted effect of over 55% in size
#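 Image-based read-out: total Hoechst fluorescence of nuclei (405 nm excitation, 500-530 nm emission), with hits raising the fraction of high-intensity nuclei. SW480 colon cells incubated 48 hr with compounds at 37 C.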
# KB-V1 cytotox: KB-V1 MDR subline cytotoxicity; Potency, µM (doses to about 46.1 µM), usual class: cytotoxic; 3.4% of 400,000 active; KB-V1 MDR cells viability, CellTiter-Glo, 72 h; AID 1347076; also: nearly all actives have a fitted effect of over 60% in size
#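 Potencies derive from concentration-effect curves fitted to normalized luminescence (CellTiter-Glo) of KB-V1 cells treated for 72 h at 37 degrees C in phenol-red-free DMEM containing 10% FBS.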
# KB-3-1 cytotox: KB-3-1 parental cell cytotoxicity | Potency, µM (titrated, usually from 46.1 µM), hits mostly cytotoxic | AID 1347075 | 1.4% of 400,000 active | KB-3-1 viability, CellTiter-Glo ATP luminescence, 72 h; also: nearly all actives have a fitted effect of over 60% in size
#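 Multi-concentration cytotoxicity screen in KB-3-1 cells grown in DMEM lacking phenol red with 10% FBS. After 72 h at 37 °C with compound, ATP-dependent luminescence was recorded.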
# MCF10A rereplic: inducers of DNA re-replication in MCF 10A breast cells; MCF 10A DNA re-replication, Hoechst nuclear intensity, 48 h; Potency, µM (top dose mostly 46.1 µM), usual class: activators; 2.9% of 350,000 active; also: nearly all actives have a fitted effect of over 50% in size
# KCNH2 3.1 block: KCNH2 3.1 (human) potassium channel inhibition. 0.95% of 340,000 active. AID 720553. activity change, % (tested at about 1.8 µM). U2OS KCNH2 3.1, thallium flux FluxOr; active compounds read low;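 active = maximum activity change below -70%; inconclusive = maximum activity change from -70% to -50%; inactive = maximum activity change above -50%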;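 also: thallium influx rate constant from kinetic fluorescence after stimulation buffer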
#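 Virally transduced U2OS (3.1 isoform, 4 h infection in dark at RT) → overnight 37 C → FluxOr + Red40 in HBSS/HEPES, 45 min → stimulation buffer, 2 min kinetic read → rate constant vs DMSO controls.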
# A number is an active result; 0 = inactive; ? = inconclusive; - = not tested or not shown; ! = a repeat was not active; [ ] = dose if it differs, or a comment. Rows were chosen to be rich in hits. Some 7.6% of all compounds tested hit in one or more screens of this group. Unless noted, calls follow the shape of the dose curve; as a rule, active = well fitted curve in the direction sought with a large enough effect; inconclusive = small, poorly fitted or top-dose-only effect, or another doubt; inactive = no such curve, though single readings can be large; an effect the other way counts as inactive or inconclusive.
SMILES,hERG WT inh,SW480 rerep,KB-V1 cytotox,KB-3-1 cytotox,MCF10A rereplic,KCNH2 3.1 block
NC(=NCCCCCCN=C(N)/N=C(\N)Nc1ccc(Cl)cc1)/N=C(\N)Nc1ccc(Cl)cc1,0,1.3µM!,?,?,?,0
N#Cc1c(N)n(C2CCCCC2)c2nc3ccccc3nc12,0,8.2µM,?,?,1µM,0
CCCn1c(=N)c(C(=O)NC2CCCC2)cc2c(=O)n3cc(C)ccc3nc21,-,-,?,0,-,-
Cc1cc(Cl)c(S(=O)(=O)Nc2ccc(S(=O)(=O)N3CCOCC3)cc2)cc1OCC(N)=O,0,0,0,0,0,0
C=CCn1c2ccccc2c2nn(C)c(=S)nc21,0,0,0,0,0,0
COc1ccc(-c2cc(C(=O)Nc3ccc(S(=O)(=O)Nc4onc(C)c4C)cc3)c3ccccc3n2)cc1OC,0,0,0,0,?,-81
CC1=CS/C(=C(/C#N)C(=O)NCc2ccco2)N1c1ccccc1,0,0,0,0,0,0
CCOc1ccc(NC(=O)CN(C)CC(=O)Nc2ccccc2SC)cc1OCC,0,0,3.66µM,0,0,0
CC(OC(=O)C1CCN(c2ccc(C(F)(F)F)cn2)CC1)C(=O)NC1CCCCC1C (stereo unspecified),0,0,23.1µM,0,0,0
COc1ccc(NC(=O)c2oc3ccccc3c2C)c(OC)c1,0,0,20.6µM,?,0,0
COC(=O)c1ccc(Cn2cnc3c(N)ncnc32)cc1,0,0,0,0,0,0
COc1ccc(CCNc2cc(C)nc3c(-c4ccccc4)cnn23)cc1OC,0,0,0,0,?,0
COc1ccc(NC(=O)c2oc3ccc4c(c3c2C)C(=O)CC(C)(C)O4)cc1OC,-,-,?,0,-,-
c1ccc2sc(NCC3CCCO3)nc2c1 (stereo unspecified),0,0,?,0,0,0
CN(c1ccccc1)c1nc(C#N)nc(N2CCOCC2)n1,-,-,?,0,-,-
CC(C)CNc1ncnc2c1ncn2[C@H]1CN(CCN2CCOCC2)C[C@@H](CO)O1,-,-,0,0,-,-
CN(C#N)c1nc(Cl)nc(Nc2cccc(Cl)c2)n1,0,0,0,0,?,0
ClCCn1cnc2c(SCc3ccccc3)ncnc21,0,?,6.5µM,4.1µM,0,0
CCCCn1nc(NC(=O)c2cccs2)c2cc3cc(OC)ccc3nc21,0,12µM,?,0,?,0
Cn1c(=O)c(Nc2ccc(O)cc2)c2c3c(cccc31)C(=O)c1ccccc1-2,0,0,0,0,?,0
CC(C)n1c(NCc2ccc(Cl)cc2)nc2ccccc21,0,0,0,0,?,0
O=S(=O)(c1cccc2ccccc12)N1CCC2CC1c1cc(-c3ccc4c(c3)OCO4)ccc12 (stereo unspecified),-,-,0,0,-,-
O=[N+]([O-])c1ccc(COc2cccc(CNc3ccc(F)cc3)c2)cc1,0,0,21µM,0,0,0
CN1CCN(CC(=O)Nc2sc3c(c2C(=O)Nc2ccccc2)CCCC3)CC1,-92,0,0,0,0,-95
Cc1ccc(Cl)cc1NC(=O)C1CCCN(S(=O)(=O)c2c(C)noc2/C=C/N(C)C)C1 (stereo unspecified),-,-,0,0,-,-
SMILES,hERG WT inh,SW480 rerep,KB-V1 cytotox,KB-3-1 cytotox,MCF10A rereplic,KCNH2 3.1 block
CCCC1=Nc2cc(C(=O)NCCc3ccccc3)ccc2Sc2ccc(C)cc21,-,-,?,7.3µM,-,-
COc1ccc(-c2ccc3c(c2)C2CC3CCN2)cc1 (stereo unspecified),0,0,0,0,21µM,0
Cc1cc(C)c2c(=O)cc(C(=O)Nc3c(C)n(C)n(-c4ccccc4)c3=O)oc2c1,-,-,0,0,-,-
COc1ccccc1N(C(=O)c1ccncc1)c1nc(-c2ccc([N+](=O)[O-])cc2)cs1,0,?,?,?,?,0
Cc1ccc(NC(=O)CSC2=Nc3ccccc3C3CC=NN23)c(C)c1 (stereo unspecified),0,0,13µM,0,0,0
O=C1CC(N2CCN(Cc3ccccc3)CC2)C(=O)N1CCc1ccccc1 (stereo unspecified),0,0,0,0,26µM,0
O=C(Nc1ccccc1SCC1CSc2nc3ccccc3c(=O)n21)c1ccccc1 (stereo unspecified),0,0,0,?,0,0
CC(=O)Nc1cc(NC(C)=O)cc(C(=O)NC(C)(C)C)c1,0,0,0,0,0,0
Cc1nnc(NC(=O)CSc2ncnc3scc(-c4ccccc4)c23)s1,0,?,?,0,?,0
CCOC(=O)c1ccc2[nH]c(C)c(C)c2c1,0,0,0,0,?,0
O=C(COC(=O)c1cc([N+](=O)[O-])ccc1NCCO)c1ccccc1,0,?,21µM,?,0,0
COC(=O)c1sccc1NC(=O)CSc1ccccc1NS(=O)(=O)c1ccc(Br)cc1,0,0,4.1µM,21µM,0,0
O=C(CCCn1c(=S)[nH]c2ccc(Br)cc2c1=O)N1CCN(c2ccccn2)CC1,0,?,2.9µM,0,?,0
O=C(NCCCN1CCCC1=O)[C@H](CSCc1ccccc1)N1Cc2ccccc2C1=O,0,0,0,0,0,0
COC(=O)c1cc2c(=O)n3ccccc3nc2n(Cc2cccnc2)c1=N,0,?,0,0,?,0
COc1ccc(C(=O)Nc2c(C(=O)c3ccccc3)oc3ccccc23)cc1,-,-,0,0,-,-
Cc1ccccc1CC1CCN(CCCNC(=O)Nc2ccccc2)CC1,0,0,0,0,0,-80
Cc1ccc(N(C(C)C(=O)Nc2cc(Cl)ccc2Oc2ccccc2)S(C)(=O)=O)cc1 (stereo unspecified),0,8.2µM,?,0,0,-72
O=S(=O)(c1ccc(Br)cc1)N1CCN(c2cc(-c3ccccc3)nc3ncnn23)CC1,0,0,13µM,?,0,?
COC(=O)c1ccc(C(C(=O)NC2CCCCC2)N(CCc2ccccc2)C(=O)Cc2cccs2)cc1 (stereo unspecified),0,0,0,0,0,0
COc1ccccc1CN1CC(C(=O)N(Cc2cnn(C)c2)C(C)C)CCC1=O (stereo unspecified),0,0,0,0,0,0
COc1ccc(/C=C/C(=O)Nc2ccc(C)c(S(=O)(=O)N3CCOCC3)c2)cc1,0,0,4.11µM,0,0,0
Cc1cccc(OCC(=O)Nc2c(C)ccc3nsnc23)c1C,-,-,?,0,-,-
COc1ccc([C@H]2CC(=O)C[C@@H](CCn3cc(-c4cccnc4)nn3)O2)cc1,-,-,?,0,-,-
Cc1cc(C)n(-c2ccc(C(=O)Nc3sccc3C(N)=O)cc2)n1,0,0,29.1µM,?,?,0

# Source: PubChem
